{"source": "paper PMC11062922", "about": "(Nature Chemical Biology, 2023)", "test_system": "PAK4", "settings": "read-out: apparent Kd, n = 1", "note": "Read-outs that look alike come from different tables or passages of the source."}
{"substance": "Lestaurtinib", "values": [{"measurement": "potency estimated from few doses", "setting": "compound concentrations:100 nM and 1000 nM (sheet 'Lestaurtinib' of Supplementary Table 1),run:Lestaurtinib_02572_R1,Plate:MR015", "value": 0.0261, "unit": "µM"}, {"measurement": "potency estimated from few doses", "setting": "compound concentrations:100 nM and 1000 nM (sheet 'Lestaurtinib' of Supplementary Table 1),run:Lestaurtinib_02572_R2,Plate:MR015", "value": 0.0379, "unit": "µM"}, {"measurement": "potency estimated from few doses", "setting": "compound concentrations:100 nM and 1000 nM (sheet 'Lestaurtinib' of Supplementary Table 1),run:Lestaurtinib_02584_R2,Plate:MR017", "value": 0.0274, "unit": "µM"}, {"measurement": "potency estimated from few doses", "setting": "compound concentrations:100 nM and 1000 nM (sheet 'Lestaurtinib' of Supplementary Table 1),run:Lestaurtinib_02601_R1,Plate:MR018", "value": 0.0329, "unit": "µM"}, {"measurement": "potency estimated from few doses", "setting": "compound concentrations:100 nM and 1000 nM (sheet 'Lestaurtinib' of Supplementary Table 1),run:Lestaurtinib_02601_R2,Plate:MR018", "value": 0.0365, "unit": "µM"}, {"measurement": "potency estimated from few doses", "setting": "compound concentrations:100 nM and 1000 nM (sheet 'Lestaurtinib' of Supplementary Table 1),run:Lestaurtinib_02601_R3,Plate:MR018", "value": 0.0323, "unit": "µM"}, {"measurement": "potency estimated from few doses", "setting": "compound concentrations:100 nM and 1000 nM (sheet 'Lestaurtinib' of Supplementary Table 1),run:Lestaurtinib_02606_R1,Plate:MR019", "value": 0.0354, "unit": "µM"}, {"measurement": "potency estimated from few doses", "setting": "compound concentrations:100 nM and 1000 nM (sheet 'Lestaurtinib' of Supplementary Table 1),run:Lestaurtinib_02606_R3,Plate:MR019", "value": 0.0356, "unit": "µM"}, {"measurement": "potency estimated from few doses", "setting": "compound concentrations:100 nM and 1000 nM (sheet 'Lestaurtinib' of Supplementary Table 1),run:Lestaurtinib_02624_R1,Plate:MR020", "value": 0.0261, "unit": "µM"}, {"measurement": "potency estimated from few doses", "setting": "compound concentrations:100 nM and 1000 nM (sheet 'Lestaurtinib' of Supplementary Table 1),run:Lestaurtinib_02624_R2,Plate:MR020", "value": 0.031, "unit": "µM"}, {"measurement": "potency estimated from few doses", "setting": "compound concentrations:100 nM and 1000 nM (sheet 'Lestaurtinib' of Supplementary Table 1),run:Lestaurtinib_02724_R1,Plate:MR021", "value": 0.0329, "unit": "µM"}, {"measurement": "potency estimated from few doses", "setting": "compound concentrations:100 nM and 1000 nM (sheet 'Lestaurtinib' of Supplementary Table 1),run:Lestaurtinib_02724_R3,Plate:MR021", "value": 0.033, "unit": "µM"}, {"measurement": "potency estimated from few doses", "setting": "compound concentrations:100 nM and 1000 nM (sheet 'Lestaurtinib' of Supplementary Table 1),run:Lestaurtinib_02741_R1,Plate:MR023", "value": 0.0386, "unit": "µM"}, {"measurement": "potency estimated from few doses", "setting": "compound concentrations:100 nM and 1000 nM (sheet 'Lestaurtinib' of Supplementary Table 1),run:Lestaurtinib_02741_R2,Plate:MR023", "value": 0.0394, "unit": "µM"}, {"measurement": "potency estimated from few doses", "setting": "compound concentrations:100 nM and 1000 nM (sheet 'Lestaurtinib' of Supplementary Table 1),run:Lestaurtinib_02741_R3,Plate:MR023", "value": 0.0356, "unit": "µM"}, {"measurement": "potency estimated from few doses", "setting": "compound concentrations:100 nM and 1000 nM (sheet 'Lestaurtinib' of Supplementary Table 1),run:Lestaurtinib_02748_R1,Plate:MR024", "value": 0.0304, "unit": "µM"}, {"measurement": "potency estimated from few doses", "setting": "compound concentrations:100 nM and 1000 nM (sheet 'Lestaurtinib' of Supplementary Table 1),run:Lestaurtinib_02765_R1,Plate:MR026", "value": 0.0298, "unit": "µM"}, {"measurement": "potency estimated from few doses", "setting": "compound concentrations:100 nM and 1000 nM (sheet 'Lestaurtinib' of Supplementary Table 1),run:Lestaurtinib_02765_R2,Plate:MR026", "value": 0.0365, "unit": "µM"}, {"measurement": "potency estimated from few doses", "setting": "compound concentrations:100 nM and 1000 nM (sheet 'Lestaurtinib' of Supplementary Table 1),run:Lestaurtinib_02765_R3,Plate:MR026", "value": 0.0365, "unit": "µM"}, {"measurement": "potency estimated from few doses", "setting": "compound concentrations:100 nM and 1000 nM (sheet 'Lestaurtinib' of Supplementary Table 1),run:Lestaurtinib_02766_R1,Plate:MR027", "value": 0.0278, "unit": "µM"}, {"measurement": "potency estimated from few doses", "setting": "compound concentrations:100 nM and 1000 nM (sheet 'Lestaurtinib' of Supplementary Table 1),run:Lestaurtinib_02766_R2,Plate:MR027", "value": 0.0237, "unit": "µM"}, {"measurement": "potency estimated from few doses", "setting": "compound concentrations:100 nM and 1000 nM (sheet 'Lestaurtinib' of Supplementary Table 1),run:Lestaurtinib_02768_R1,Plate:MR028", "value": 0.0354, "unit": "µM"}, {"measurement": "potency estimated from few doses", "setting": "compound concentrations:100 nM and 1000 nM (sheet 'Lestaurtinib' of Supplementary Table 1),run:Lestaurtinib_02768_R2,Plate:MR028", "value": 0.0295, "unit": "µM"}, {"measurement": "potency estimated from few doses", "setting": "compound concentrations:100 nM and 1000 nM (sheet 'Lestaurtinib' of Supplementary Table 1),run:Lestaurtinib_02768_R3,Plate:MR028", "value": 0.0327, "unit": "µM"}, {"measurement": "potency estimated from few doses", "setting": "compound concentrations:100 nM and 1000 nM (sheet 'Lestaurtinib' of Supplementary Table 1),run:Lestaurtinib_02795_R1,Plate:MR022", "value": 0.0351, "unit": "µM"}, {"measurement": "potency estimated from few doses", "setting": "compound concentrations:100 nM and 1000 nM (sheet 'Lestaurtinib' of Supplementary Table 1),run:Lestaurtinib_02795_R2,Plate:MR022", "value": 0.0297, "unit": "µM"}, {"measurement": "potency estimated from few doses", "setting": "compound concentrations:100 nM and 1000 nM (sheet 'Lestaurtinib' of Supplementary Table 1),run:Lestaurtinib_02795_R3,Plate:MR022", "value": 0.113, "unit": "µM"}, {"measurement": "potency estimated from few doses", "setting": "compound concentrations:100 nM and 1000 nM (sheet 'Lestaurtinib' of Supplementary Table 1),run:Lestaurtinib_02802_R3,Plate:MR029", "value": 0.0248, "unit": "µM"}, {"measurement": "potency estimated from few doses", "setting": "compound concentrations:100 nM and 1000 nM (sheet 'Lestaurtinib' of Supplementary Table 1),run:Lestaurtinib_02896_R1,Plate:MR030", "value": 0.0359, "unit": "µM"}, {"measurement": "potency estimated from few doses", "setting": "compound concentrations:100 nM and 1000 nM (sheet 'Lestaurtinib' of Supplementary Table 1),run:Lestaurtinib_02896_R2,Plate:MR030", "value": 0.0301, "unit": "µM"}, {"measurement": "potency estimated from few doses", "setting": "compound concentrations:100 nM and 1000 nM (sheet 'Lestaurtinib' of Supplementary Table 1),run:Lestaurtinib_02896_R3,Plate:MR030", "value": 0.0362, "unit": "µM"}, {"measurement": "potency estimated from few doses", "setting": "compound concentrations:100 nM and 1000 nM (sheet 'Lestaurtinib' of Supplementary Table 1),run:Lestaurtinib_03172_R1,Plate:MR031", "value": 0.0327, "unit": "µM"}, {"measurement": "potency estimated from few doses", "setting": "compound concentrations:100 nM and 1000 nM (sheet 'Lestaurtinib' of Supplementary Table 1),run:Lestaurtinib_03172_R2,Plate:MR031", "value": 0.0296, "unit": "µM"}, {"measurement": "potency estimated from few doses", "setting": "compound concentrations:100 nM and 1000 nM (sheet 'Lestaurtinib' of Supplementary Table 1),run:Lestaurtinib_03172_R3,Plate:MR031", "value": 0.0261, "unit": "µM"}, {"measurement": "potency estimated from few doses", "setting": "compound concentrations:100 nM and 1000 nM (sheet 'Lestaurtinib' of Supplementary Table 1),run:Lestaurtinib_03252_R1,Plate:MR032", "value": 0.0434, "unit": "µM"}, {"measurement": "potency estimated from few doses", "setting": "compound concentrations:100 nM and 1000 nM (sheet 'Lestaurtinib' of Supplementary Table 1),run:Lestaurtinib_03252_R2,Plate:MR032", "value": 0.0253, "unit": "µM"}, {"measurement": "potency estimated from few doses", "setting": "compound concentrations:100 nM and 1000 nM (sheet 'Lestaurtinib' of Supplementary Table 1),run:Lestaurtinib_03260_R1,Plate:MR033", "value": 0.0486, "unit": "µM"}, {"measurement": "potency estimated from few doses", "setting": "compound concentrations:100 nM and 1000 nM (sheet 'Lestaurtinib' of Supplementary Table 1),run:Lestaurtinib_03260_R2,Plate:MR033", "value": 0.048, "unit": "µM"}]}
